The sample as a whole holds a higher share of hits than the screen did.
12-LOX inh = ALOX12 (human) lipoxygenase inhibition; P18054; purified 12hLO, xylenol orange hydroperoxide absorbance; Potency, µM (titrated, usually from 108 µM), without a hit: at the highest dose activity change, negative = inhibition, usual class: inhibitors; hit rate 1.1% among 580,000; further: potency means the concentration at half of the fitted maximal effect
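Purified human 12hLO at 150 nM in 25 mM Hepes, 0.01% Triton X-100, pH 7.0, preincubated 15 min at room temperature with compound. Reaction started with 40 uM arachidonic acid, 30 min at room temperature. Hydroperoxide measured by Fe-xylenol orange, 573/405 nm absorbance ratio.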
HT1080NT lethal = kills 2HG-producing HT-1080-NT fibrosarcoma cells; HT-1080-NT fibrosarcoma viability, CellTiter-Glo ATP luminescence, 48 h; Potency, µM (titrated, usually from 46.1 µM), for inactives: at the top dose activity, negative = less viability, usual class: cytotoxic; hit rate 1.6% among 360,000;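 further: NT is the 2HG producing partner of a matched IDH1 knockdown line; potency means the concentration at half of the fitted maximal effect; 0% = DMSO-treated cells and -100% = media-only wells without cells; nearly all actives have a fitted effect of over 55% in size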
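Read-out is CellTiter-Glo luminescence after 10 minutes at room temperature, following 48 hours' compound treatment of HT-1080-NT cells (750 cells/well, RPMI, 5% FBS, 37 degrees C).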
DT40 TDP1 CPT = growth inhibition of DT40 Tdp1-/-;hTDP1 cells with camptothecin (screen for TDP1 inhibitors); Potency, µM (doses to about 46.2 µM), for inactives: top-dose activity change, negative = growth inhibition, most hits filed as inhibitors; hit rate 12% among 420,000; chicken DT40 Tdp1-/-;hTDP1 cells + 20 nM CPT, ATP luminescence, 48 h; further: potency means the concentration at half of the fitted maximal effect; nearly all actives have a fitted effect of over 55% in size
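Chicken DT40 Tdp1-/- cells stably complemented with human TDP1 were seeded at 400 cells/well in medium containing 20 nM camptothecin, exposed to pin-transferred compounds, and grown at 37 °C for at least 48 hr. Viability was read as ATP luminescence.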
TDP1 cell noCPT = qHTS for Inhibitors of human tyrosyl-DNA phosphodiesterase 1 (TDP1): qHTS in cells in absence of CPT; DT40 Tdp1-/- hTDP1 cells, no CPT, ATP luminescence, 48 h; hit rate 15% among 420,000; AID 686978, 2013; Potency, µM (highest dose often 46.2 µM), for the others: at the top dose activity change, negative = growth inhibition, usual class: inhibitors; further: potency means the concentration at half of the fitted maximal effect; nearly all actives have a fitted effect of over 55% in size
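Seeded 400 DT40-hTDP1 cells/well (vehicle DMSO, no 20 nM CPT); pinned compounds; ≥48 hr at 37 °C; CellTiter-Glo luminescence as viability measure.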
IL-1B inflam inh = blocks inflammasome-driven IL-1 beta release; THP-1 LPS/ATP IL-1B secretion, AlphaLISA, 16 h; hits give low values; activity change, % at 57.5 µM; hit rate 4.7% among 360,000; in the data active means activity change below about -50%; inconclusive means mostly about -30% to -49%
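THP-1 cells pretreated 1 hr with compounds (up to 57.5 uM final), then stimulated with LPS (250 ng/mL final) plus ATP (1.25 mM final); secreted IL-1B measured by AlphaLISA after 16 hr, decreased signal indicating inhibition.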
HT1080 IDH1KD tx = kills HT-1080 cells with IDH1 knockdown. hit rate 2% among 360,000. Potency, µM (doses to about 46.1 µM), without a hit: at the top dose activity, negative = toxicity, actives largely listed as cytotoxic. HT-1080 IDH1 knockdown viability, ATP luminescence, 48 h;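 further: potency means the concentration at half of the fitted maximal effect; 0% = DMSO wells and -100% = cell-free medium wells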
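Knockdown cells (IDH1KD HT-1080) received compounds 2 h after plating at 750 cells/well and were kept 48 h at 37 °C in 5% FBS RPMI. A CellTiter-Glo luminescence read gave % activity for curve fitting.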
Active calls of the source: *; u = inconclusive; x = no result given; [ ] = another dose, or the depositor's remark. Unless noted, the call rests on the fitted dose curve; in most records, active means well fitted curve in the direction sought with a large enough effect; inconclusive means small, poorly fitted or top-dose-only effect, or another doubt; inactive means no such curve, though single readings can be large; an effect the other way counts as inactive or inconclusive. Unless noted, on the % scale 0 is the no-effect control and ±100 the full control effect.

SMILES | 12-LOX inh | HT1080NT lethal | DT40 TDP1 CPT | TDP1 cell noCPT | IL-1B inflam inh | HT1080 IDH1KD tx
Cc1ccc(C(=O)NCC(=O)OCCOc2ccccc2Cl)cc1 | 5.7% | -1.8% | 7.6% | 5.9% | 44.7 | -6.4%
COCCNC(=O)CSc1nc2cc3c(cc2c(=O)n1CCCC(=O)NCc1ccc2c(c1)OCO2)OCO3 | -23.9% | x | 14.3% | -18.2% | x | x
CC(=O)CSc1nc2cc3c(cc2cc1C#N)OCCO3 | 9.5% | 18.1% | 14.6µM* | u | -3.4 | 5.6%
CS(=O)(=O)c1ccc(C(=O)OCC(=O)Nc2ccc(OC(F)(F)F)cc2)cc1[N+](=O)[O-] | x | x | 8.91µM* | 10µM* | x | x
O=[N+]([O-])c1ccc(Oc2ccc(-c3cnc4ccccc4n3)cc2[N+](=O)[O-])cc1 | -2.2% | 3.2% | 10.3µM* | 14.6µM* | 7.4 | 18.7%
CCC(=O)NC(c1cccs1)c1cc(Cl)c2ccccc2c1O (stereo unspecified) | -21.9% | x | x | x | x | x
COc1ccc(C(C(=O)NCc2ccccc2)N(Cc2cccnc2)C(=O)c2snc(C(N)=O)c2N)cc1OC (stereo unspecified) | 17.3% | -7.2% | -3.7% | -10.3% | 0.4 | -6.1%
CCOC(=O)c1ccc(NC(=O)c2c(-c3ccc(OC)cc3)oc3ccc(OC)cc23)cc1 | -26.1% | x | x | x | x | x
C[C@@]12C(=O)NCC(=O)N1[C@@H]1c3cc(Br)ccc3OC[C@@H]1[C@@H]2c1ccccc1 | -7.3% | -21.4% | 10.4% | -22.6% | 0.5 | -7.2%
COc1ccc(NC(=O)Cn2c(-c3ccc(Cl)cc3)nc(C)cc2=O)cc1OC | 9.4% | x | x | x | x | x
O=C(O)c1cccc(N/N=C/c2cccnc2)c1 | -15.7% | -13.0% | 5.1% | u | 6.7 | -10.5%
Cc1ccc(CN2CCCn3nc(C(=O)NCCc4ccccc4Cl)cc3C2=O)cc1 | 3.9% | x | 20.6µM* | 16.4µM* | x | x
O=C(CSc1nnc(CN2CCCCC2)n1-c1ccccc1)c1ccc2c(c1)OCO2 | -5.8% | -8.8% | u | 20.6µM* | -6.9 | -1.2%
O=S(=O)(O)c1cccc2cccc(Nc3ccccc3)c12 | 39.8µM* | -2.2% | -2.8% | 30.1% | 23.8 | 2.7%
C=CC[N@@+]12CC[C@@]34c5ccccc5N5/C=C6/[C@H]7C[C@H]8[C@@]9(CC[N@@+]8(CC=C)C/C7=C/CO)c7ccccc7N(/C=C(/[C@@H](C[C@@H]31)/C(=C\CO)C2)[C@H]54)[C@@H]69 | x | x | 1.3%[21.1 µM] | -1.5%[21.1 µM] | x | x
COc1cc(C[C@H]2C(=O)OC[C@@H]2Cc2ccc(OC)c(OC)c2)ccc1O | 0.0% | x | 2.37µM* | 1.68µM* | x | x
O=S(=O)(NC1CC(NS(=O)(=O)OCC(Cl)(Cl)Cl)C2CCCCC12)OCC(Cl)(Cl)Cl (stereo unspecified) | x | u | 14.6µM* | 14.6µM* | -18.9 | u
CC(=O)N1CCc2cc(S(=O)(=O)N3CCc4ccccc43)ccc21 | -0.8% | 0.0% | 13µM* | u | 6.6 | -18.0%
O=C(COC(=O)/C=C/c1cccs1)Nc1cccc(S(=O)(=O)N2CCCC2)c1 | -2.3% | 5.1% | 13µM* | 23.1µM* | 3.6 | 13.9%
Cc1ccc(-c2c(C(=O)N3CCN(c4ccc(F)cc4)CC3)oc(=O)c3ccccc23)cc1 | -0.6% | x | u | u | x | x
O=C(C[n+]1cc(-c2ccccc2)n2c1CCC2)c1cccs1 | 6.8% | -1.3% | 1.7% | 3.8% | 18.4 | -17.5%
COC(=O)CC1C(=O)NC2CCCCC2N1C(=O)CCl (stereo unspecified) | 0.0% | u | u | 14.6µM* | -61.9* | u
